Screens from PubChem.
Shown are actives, neighbours in structure and some others; about 7% of the full set was active somewhere.
AHR activator: human AHR activation | actives 2.5% (n = 320,000) | AID 2796 | activation, % at 5 µM | AHR-responsive luciferase reporter cells, luminescence; in the data active means activation above about 47%;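 further: 0% = vehicle wells and 100% = reference agonist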
proKLK7 act: activates the human kallikrein-7 zymogen. P49862. purified proKLK7, EDANS-DABCYL substrate fluorescence; 100% is mature enzyme control, 0% vehicle. activation, % at 7 µM. actives 0.9% (n = 370,000);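 active means activation above the mean of all tested compounds plus 3 SD, computed per campaign excluding outliers beyond control limits, cut at about 13% in these data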
ADAM17 inh: ADAM17 inhibition, QFRET primary screen; P78536; actives 0.83% (n = 370,000); inhibition, % at 6.95 µM; recombinant ADAM17, EDANS/DABCYL FRET peptide cleavage;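 active means inhibition above the mean of compounds lying between control limits plus 3 SD, set per campaign, cut at about 8.5% in these data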;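 further: 0% = DMSO-only wells as the low control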
Target sequence (P78536 215-824 limits assumed): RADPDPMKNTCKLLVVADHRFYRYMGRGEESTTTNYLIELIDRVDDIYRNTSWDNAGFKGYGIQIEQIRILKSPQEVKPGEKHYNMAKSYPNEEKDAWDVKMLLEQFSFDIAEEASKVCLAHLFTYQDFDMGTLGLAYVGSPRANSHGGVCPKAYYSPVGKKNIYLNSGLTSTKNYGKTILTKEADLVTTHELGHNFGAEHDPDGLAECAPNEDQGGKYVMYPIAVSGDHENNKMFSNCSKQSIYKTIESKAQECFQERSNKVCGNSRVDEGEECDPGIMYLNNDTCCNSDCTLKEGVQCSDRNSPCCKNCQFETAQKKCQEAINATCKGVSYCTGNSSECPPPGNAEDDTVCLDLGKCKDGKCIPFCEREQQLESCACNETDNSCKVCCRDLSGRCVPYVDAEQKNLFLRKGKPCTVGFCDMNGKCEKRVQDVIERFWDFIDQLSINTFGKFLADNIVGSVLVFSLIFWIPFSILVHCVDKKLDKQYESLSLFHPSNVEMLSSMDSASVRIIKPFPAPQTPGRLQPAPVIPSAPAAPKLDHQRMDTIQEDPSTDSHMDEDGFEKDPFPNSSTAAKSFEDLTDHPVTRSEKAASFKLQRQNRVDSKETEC
ADAM10 inh: inhibitors of human ADAM10. inhibition, % at 7 µM. recombinant ADAM10, EDANS/DABCYL FRET peptide cleavage, 3 h. actives 0.62% (n = 370,000). AID 720582;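 active means inhibition above a per-campaign cutoff equal to the mean of compounds falling between control-based bounds plus 3 SD, cut at about 20% in these data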;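 further: 0% = DMSO wells while the 100% control is not disclosed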
GRIN3A LBD mod: NR3A (human) ligand-binding domain modulation; NR3A LBD differential scanning fluorimetry, Tm shift; 0% = protein alone, 100% = glycine-bound protein; Tm shift relative to glycine control, % at 25 µM; actives 2.5% (n = 340,000);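 active means melting temperature shift of at least 10% of the positive control shift, at one fixed dose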
rCAG binder: r(CAG) repeat RNA binding | TO-PRO-1 dye displacement fluorescence | actives 1.3% (n = 370,000) | inhibition, % at 3 µM;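 active means inhibition above the plate cutoff, the mean of all test compounds on that plate plus 3 SD, cut at about 35% in these data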;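 further: 0% = DMSO alone and 100% = 100 µM mitoxantrone as full dye displacement; higher means more dye released from RNA so lower well fluorescence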
* hit, by the source's call.

Results for COc1cc(OC)cc(C(=O)Nc2ccc(C(=O)Nc3ccccc3OC)cc2)c1 ?
AHR activator: -2; proKLK7 act: -37; ADAM17 inh: -1; ADAM10 inh: -6; GRIN3A LBD mod: 35*; rCAG binder: 6

What do the screens show for `COC(=O)C1=C(C)N(Cc2ccccc2C(F)(F)F)C(=NCc2ccc(OC)cc2)NC1c1ccccc1C(F)(F)F` (stereo not given)?
proKLK7 act: 0; ADAM17 inh: 0; ADAM10 inh: 0; rCAG binder: 4

Results for CN(C)C(/C=C/Nc1ccc(Br)cc1)=C(C#N)C#N ?
AHR activator: 31; proKLK7 act: 0; ADAM17 inh: 2; ADAM10 inh: 8; GRIN3A LBD mod: -3; rCAG binder: -1

How did COc1cc(CNc2ncnc3c2ncn3[C@H]2CN(Cc3ccncc3)C[C@@H](CO)O2)cc(OC)c1OC do in these assays?
proKLK7 act: 0; ADAM17 inh: -4; ADAM10 inh: -11; rCAG binder: 1

How did COC(=O)c1cc2sc(Cl)cc2n1CC(=O)Nc1ccc(OC)c(OC)c1OC do in these assays?
AHR activator: 5; proKLK7 act: 1; ADAM17 inh: -3; ADAM10 inh: 5; GRIN3A LBD mod: -1; rCAG binder: 6

How did CCCn1nc(NC(=O)CC(C)C)c2cc3ccccc3nc21 do in these assays?
AHR activator: 78*; proKLK7 act: -1; ADAM17 inh: -7; ADAM10 inh: -10; GRIN3A LBD mod: 0; rCAG binder: -1

How did O=C(OCCN1C(=O)c2cccc3c(N4CCOCC4)ccc(c23)C1=O)c1ccc(Cl)cc1Cl do in these assays?
AHR activator: 4; proKLK7 act: -4; ADAM17 inh: -1; ADAM10 inh: -7; GRIN3A LBD mod: 11*; rCAG binder: 3

How did O=C(Nc1ccc(Nc2ccccc2)cc1)Nc1ccccc1Cl do in these assays?
AHR activator: -4; proKLK7 act: 0; ADAM17 inh: 7; ADAM10 inh: 10; GRIN3A LBD mod: 18*; rCAG binder: 12

How did COC(=O)C1=C(C)N(Cc2ccccc2C(F)(F)F)C(=NCc2ccccc2C(F)(F)F)NC1c1cccc(C(F)(F)F)c1 (stereo not given) do in these assays?
proKLK7 act: 0; ADAM17 inh: 1; ADAM10 inh: -8; rCAG binder: -2

How did Cc1cc(C)c2[nH]c(O)c(N=Nc3ccc(C(=O)O)cc3)c2c1 do in these assays?
AHR activator: 0; proKLK7 act: 0; ADAM17 inh: -4; ADAM10 inh: -1; GRIN3A LBD mod: 4; rCAG binder: 0

What do the screens show for `COc1ccccc1N1CCN(C(CNS(=O)(=O)c2ccc(C)cc2)c2cccnc2)CC1` (stereo not given)?
AHR activator: 0; proKLK7 act: 0; ADAM17 inh: -4; ADAM10 inh: 1; GRIN3A LBD mod: 16*; rCAG binder: 1

What do the screens show for `COc1cc2c(cc1OC)C(c1ccc(Br)cc1)NCC2` (stereo not given)?
AHR activator: 0; proKLK7 act: 0; ADAM17 inh: -5; ADAM10 inh: -3; GRIN3A LBD mod: 0; rCAG binder: -3

How did O=[N+]([O-])c1cc(Cl)cc(/C=N/Nc2nc3ccccc3s2)c1O do in these assays?
AHR activator: 22; proKLK7 act: 1; ADAM17 inh: -2; ADAM10 inh: -1; GRIN3A LBD mod: 20*; rCAG binder: 24

How did CCN1C(=O)C(F)(CC)C(=O)c2ccccc21 (stereo not given) do in these assays?
AHR activator: 2; proKLK7 act: 0; ADAM17 inh: -2; ADAM10 inh: -4; GRIN3A LBD mod: 13*; rCAG binder: 0

How did COc1ccc(NC(=O)c2cccs2)cc1O do in these assays?
AHR activator: 11; proKLK7 act: 0; ADAM17 inh: -3; ADAM10 inh: -1; GRIN3A LBD mod: -23; rCAG binder: 1

How did COc1ccc(N=C2NC(=O)/C(=C\C=C\c3ccccc3)S2)cc1 do in these assays?
AHR activator: -2; proKLK7 act: 0; ADAM17 inh: -1; ADAM10 inh: 10; GRIN3A LBD mod: 6; rCAG binder: 6

What do the screens show for `O=[N+]([O-])c1ccc(S(=O)(=O)Nc2ccc(-c3ccc(N4CCCC4)nn3)cc2)cc1`?
AHR activator: -1; proKLK7 act: 1; ADAM17 inh: -3; ADAM10 inh: -10; GRIN3A LBD mod: -5; rCAG binder: 25

Results for O=C(O)c1ccccc1NS(=O)(=O)c1ccc(N/N=C/c2cccc(O)c2O)c([N+](=O)[O-])c1 ?
proKLK7 act: 1; ADAM17 inh: 8; ADAM10 inh: 9; GRIN3A LBD mod: 32*; rCAG binder: 92*

What do the screens show for `COc1ccccc1NS(=O)(=O)c1cc(NC(=O)c2ccccc2C)ccc1N1CCOCC1`?
proKLK7 act: 0; ADAM17 inh: 1; ADAM10 inh: 18; GRIN3A LBD mod: -5; rCAG binder: 7

Results for FC(F)Oc1ccc(NC(=S)NCc2ccccc2)cc1Cl ?
AHR activator: -2; proKLK7 act: 0; ADAM17 inh: 6; ADAM10 inh: 10; GRIN3A LBD mod: -2; rCAG binder: 5

What do the screens show for `COCCN(CCOC)Cc1cc(=O)oc2cc3c(cc12)CCC3`?
AHR activator: 8; proKLK7 act: -2; ADAM17 inh: -3; ADAM10 inh: -23; GRIN3A LBD mod: -2; rCAG binder: -2

What do the screens show for `Cc1ccc2nc(C)cc(N/N=C/c3cccnc3)c2c1`?
AHR activator: 43; proKLK7 act: 0; ADAM17 inh: -127; ADAM10 inh: -295; GRIN3A LBD mod: 0; rCAG binder: -3

What do the screens show for `CC(C)c1nc(SCc2c(F)cccc2Cl)c2c(=O)n(C)c(=O)n(C)c2n1`?
AHR activator: 8; GRIN3A LBD mod: -1

How did CCOC(=O)Cc1cc(-c2ccc(F)cc2)nc2ccc3ccccc3c12 do in these assays?
AHR activator: 61*; proKLK7 act: 0; ADAM17 inh: -3; ADAM10 inh: -3; GRIN3A LBD mod: 2; rCAG binder: 2

What do the screens show for `Cc1ccc([N+](=O)[O-])cc1NC(=O)c1ccccc1`?
AHR activator: 41; proKLK7 act: 0; ADAM17 inh: -3; ADAM10 inh: 1; GRIN3A LBD mod: 0; rCAG binder: -3

What do the screens show for `O=C(NCc1ccc(C(=O)N2CCCC2)cc1)c1cccc(Br)c1`?
proKLK7 act: 1; ADAM17 inh: -1; ADAM10 inh: 1; rCAG binder: 2

Results for COc1ccccc1CNCC(=O)N1CC(=O)Nc2ccccc21 ?
AHR activator: 60*; proKLK7 act: 0; ADAM17 inh: -5; ADAM10 inh: -11; GRIN3A LBD mod: 1; rCAG binder: -4

What do the screens show for `CN(CCO)c1ccc(C=NNc2ccc([N+](=O)[O-])cc2S(=O)(=O)Nc2ccccc2C(=O)O)cc1`?
AHR activator: -1; proKLK7 act: 0; ADAM17 inh: 3; ADAM10 inh: 7; GRIN3A LBD mod: 26*; rCAG binder: 91*

How did CC(=O)c1cc(-c2ccc3nonc3c2)c(=O)n2c1CCC2 do in these assays?
proKLK7 act: 0; ADAM17 inh: 4; ADAM10 inh: -6; rCAG binder: 0
